Compounds with a hit are over-represented: about 10% of the library has one in this group of screens.
KB-V1 cytotox: qHTS assay for MDR1-selective chemotherapeutics: Primary screen using the drug-selected MDR subline cells KB-V1. hit rate 3.4% among 400,000. AID 1347076, 2019. KB-V1 MDR cells viability, CellTiter-Glo, 72 h. Potency, µM (series often up to 46.1 µM), actives largely listed as cytotoxic; also: nearly all actives have a fitted effect of over 60% in size
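In this primary screen, KB-V1 cells overexpressing P-gp are incubated with library compounds (lowest to highest concentration) for 72 h at 37 degrees C before a luminescent ATP viability read.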
Gal4-VP16 FLuc: VP16 counterscreen qHTS for inhibitors of ROR gamma transcriptional activity. Drosophila S2 Gal4-VP16 UAS-luciferase, luminescence, 20 h. hit rate 3.5% among 310,000. Potency, µM (top dose mostly 53.6 µM), actives largely listed as inhibitors;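 also: Gal4-VP16 expression switched on by copper sulfate through the metallothionein promoter; nearly all actives have a fitted effect of over 50% in size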
SW480 rerep: A quantitative high throughput screen for small molecules that induce DNA re-replication in SW480 colon adenocarcinoma cells; SW480 DNA re-replication, Hoechst DNA content imaging, 48 h; Potency, µM (titrated, usually from 46.1 µM), usual class: activators; hit rate 1.8% among 340,000; also: nearly all actives have a fitted effect of over 55% in size
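Hoechst fluorescence of nuclei (405 nm excitation, 500-530 nm emission) measured by plate-scanning imager after 48 hr compound exposure at 37 C; re-replication scored as increased number of nuclei with elevated intensity.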
KB-3-1 tox: qHTS assay for MDR1-selective chemotherapeutics: Primary screen using the parental adenocarcinoma cell KB-3-1 | Potency, µM (top dose mostly 46.1 µM), actives largely listed as cytotoxic | KB-3-1 viability, CellTiter-Glo ATP luminescence, 72 h | hit rate 1.4% among 400,000; also: nearly all actives have a fitted effect of over 60% in size
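Here the drug-naive KB-3-1 line serves as comparator for MDR sub-line selectivity; cells received compound titrations, 72 h at 37 °C, then CellTiter-Glo readout.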
RORgamma inh: qHTS for inhibitors of ROR gamma transcriptional activity; Potency, µM (top dose mostly 53.6 µM), most hits filed as inhibitors; AID 2551, 2010; hit rate 5.4% among 310,000; Drosophila S2 Gal4-RORgamma UAS-luciferase reporter, 20 h; also: nearly all actives have a fitted effect of over 60% in size
Target sequence (P51450 whole entry, looked up, the tested form may be a part): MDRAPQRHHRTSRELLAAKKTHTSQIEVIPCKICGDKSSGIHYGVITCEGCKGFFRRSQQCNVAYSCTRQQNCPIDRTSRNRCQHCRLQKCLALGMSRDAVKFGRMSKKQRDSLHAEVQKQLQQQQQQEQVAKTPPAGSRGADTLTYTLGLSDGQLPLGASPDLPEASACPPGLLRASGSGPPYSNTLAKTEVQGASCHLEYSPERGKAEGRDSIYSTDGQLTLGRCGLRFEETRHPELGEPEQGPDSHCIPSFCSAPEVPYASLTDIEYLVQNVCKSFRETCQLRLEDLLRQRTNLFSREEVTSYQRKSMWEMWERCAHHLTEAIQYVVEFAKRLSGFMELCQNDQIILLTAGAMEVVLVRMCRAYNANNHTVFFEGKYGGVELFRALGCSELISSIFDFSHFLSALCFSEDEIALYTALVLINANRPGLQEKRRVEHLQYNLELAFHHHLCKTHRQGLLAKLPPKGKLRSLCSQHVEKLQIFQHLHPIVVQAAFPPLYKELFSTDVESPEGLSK
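Stable Schneider cell line, Gal4 DNA-binding domain fused to ROR gamma, UAS-luciferase. Cmpd 1 hr RT → CuSO4 700 uM final → 20 hr RT → luciferase reagent 10 min → luminescence.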
MCF10A rereplic: A quantitative high throughput screen for small molecules that induce DNA re-replication in MCF 10a normal breast cells. MCF 10A DNA re-replication, Hoechst nuclear intensity, 48 h. hit rate 2.9% among 350,000. Potency, µM (doses to about 46.1 µM), actives largely listed as activators; also: nearly all actives have a fitted effect of over 50% in size
Numbers stand for hits; . = inactive; ? = inconclusive; / = not tested or not shown; ! = repeats disagree; [ ] = another dose, or the depositor's remark. Calls follow the shape of the dose curve; as a rule, active = well fitted curve in the direction sought with a large enough effect; inconclusive = small, poorly fitted or top-dose-only effect, or another doubt; inactive = no such curve, though single readings can be large; an effect the other way counts as inactive or inconclusive.

SMILES	KB-V1 cytotox	Gal4-VP16 FLuc	SW480 rerep	KB-3-1 tox	RORgamma inh	MCF10A rereplic
CCNS(=O)(=O)c1ccc2c(c1)NCC2	.	.	5.8µM	.	.	.
Cc1csc2c(N3CCN(C(=O)Nc4ccc(OC(F)(F)F)cc4)CC3)ncnc12	.	12.6µM	.	.	?	?
NS(=O)(=O)c1ccc(CNC(=O)c2ccc(Cl)c(S(=O)(=O)NCc3ccccc3)c2)cc1	.	/	.	.	/	.
O=C1c2ccc(-c3nc4ccccc4o3)cc2C(=O)N1Cc1ccccc1	7.31µM	/	.	.	/	.
Cc1nc2c(sc3nc4c(cc32)COC(C)(C)C4)c(=O)n1CC(=O)NCc1ccco1	?	.	?	5.2µM	.	?
N#CC(C#N)=NNc1ccc(S(=O)(=O)N2CCCCC2)cc1	.	22µM	.	.	?	26µM
COc1ccc(C)cc1NC(=S)N1CCN(c2ncccn2)CC1	.	.	.	.	.	.
O=C(Nc1ncccn1)c1cc(-c2ccc(F)cc2)nc2ccccc12	.	.	?	.	.	.
CCOC(=O)c1cnc(SC)nc1Nc1cccc(F)c1	15µM	.	.	.	.	.
Cc1cccc(NC(=O)c2ccc([N+](=O)[O-])o2)c1C	?	.[10 µM]	7.3µM	.	.	13µM
COc1ccc(CCN2CC(C(=O)NCc3nc(C)c(C)s3)CCC2=O)cc1 (stereo not given)	.	.	.	.	.	.
O=C(NC(=S)Nc1ccc2oc(=O)ccc2c1)c1cccc(F)c1	.	.	.	?	6.3µM	.
COc1ccccc1NS(=O)(=O)c1ccc2ccccc2c1	.	.	.	.	?	.
CCOC(=O)N1CCN(C(=O)c2ccc3c(=O)n(Cc4ccccc4)c(=S)[nH]c3c2)CC1	.	?	.	.	13µM	.
O=C(OCc1ccccc1)c1ccc(NCc2cc(O)ccc2O)cc1	2.59µM	/	?	3.66µM	/	?
COc1ccc(C(=O)/C=C/c2ccccc2F)c(OC(=O)c2ccc([N+](=O)[O-])cc2)c1	?	.	?	?	?	15µM
COc1ccc(C2=Cc3ccccc3C(CC(=O)C3CC3)N2c2ccc(-c3cc(OC)c(OC)c(OC)c3)cc2)cc1 (stereo not given)	.	/	/	.	/	/
COC(=O)c1ccc(OCC(=O)c2ccc(C)c(C)c2)cc1	.	?	.	.	?	.
COCCNc1nc(-c2ccccc2F)c2sc(-c3ccccc3)cc2n1	.	/	/	.	/	/
O=C(c1ccc2c(=O)n(C3CCCC3)c(=S)[nH]c2c1)N1CCc2ccccc21	.	3.16µM	.	.	1µM	.
CC(=O)Oc1ccc(C2(C)CC(C)(C)NC(=S)N2C)c(OC(C)=O)c1 (stereo not given)	.	?	.	.	13µM	1.3µM
COCCn1c(SCc2nc3scc(-c4ccc(Cl)cc4)c3c(=O)[nH]2)nnc1-c1cccc(C)c1	5.2µM	.	?	21µM	?	?
Cc1cc(N2CCN(c3ccccc3)CC2)n2ncnc2n1	?	.	.	.	?	.
Nc1ccccc1-n1c(=O)n(Cc2ccccc2F)c(=O)c2[nH]cnc21	.	.	.	.	.	.
Cc1cccc(/C=C/c2cccs2)n1	.	/	/	2.3µM	/	/
SMILES	KB-V1 cytotox	Gal4-VP16 FLuc	SW480 rerep	KB-3-1 tox	RORgamma inh	MCF10A rereplic
Cc1ccc(OCCCN2CCC(C(O)(c3ccccc3)c3ccccc3)CC2)cc1	21µM	/	/	?	/	/
N#Cc1nc(-c2ccco2)oc1N1CCCC1	.	.	.	.	.	.
COc1cc(CNn2cn[nH]c2=S)cc(Br)c1OCc1ccccc1F	.	.	.	.	3.2µM	?
N#Cc1nc(-c2ccc(F)cc2)oc1NCc1cccc2c1OCO2	.	.	.	.	.	.
Cc1ccc(/C=N/n2c(C3CCCCC3)n[nH]c2=S)cc1	.	7.08µM	.	.	2.51µM	.
C=C1C=C(C(F)F)n2ncc(C(=O)N3CCN(c4ccccn4)CC3)c2N1	.	/	/	.	/	/
O=C(Nc1ccc(F)c(Cl)c1)c1cc(C2CCCN(C(=O)c3cccs3)C2)on1 (stereo not given)	.	/	/	.	/	/
COc1cc(-c2cc3nc(NCCOc4ccccc4)ccn3n2)cc(OC)c1OC	16µM	/	/	?	/	/
C=CCN(CC=C)S(=O)(=O)c1ccc(NC(=S)NC(=O)C2CC2)cc1	.	?	.	.	11µM	.
Clc1ccccc1-c1ccc(/C=N/Nc2nncc(-c3ccccc3)n2)o1	.	10µM	.	.	1.4µM	.
CC(=O)c1cccc(NC(=S)NCCc2ccc(Cl)cc2)c1	18µM	?	.	?	13µM	.
O=c1[nH]c2cc(C(F)(F)F)c(N3CCOCC3)cc2n(CP(=O)(O)O)c1=O	/	.	.	/	.	.
COc1ccccc1NC(=O)/C(=C/c1cccs1)NC(=O)c1ccco1	.	.	4.6µM	.	.	.
CCCc1ncc(C(O)(c2ccccc2)c2ccc(C)cc2)n1C (stereo not given)	?	.	.	.	?	.
COc1ccc(-c2cc(C(F)(F)F)n3nc(-c4ccc(Cl)cc4)cc3n2)cc1OC	.	/	/	.	/	/
COc1ccc(NC(=O)C2C3C=CC4(O3)C2C(=O)N(CCN2CCCCC2)C4C(=O)NC2CCCC(C)C2C)cc1 (stereo not given)	.	.	26µM	.	.	?
Cc1nn(C(C)C(=O)NCc2ccco2)c(C)c1[N+](=O)[O-] (stereo not given)	.	.	.	.	.	.
Cc1cccc(Cn2nc(C(C)(C)C)cc2C(=O)Nc2ccc(F)cc2)c1	?	.	?	?	.	?
CCOC(=O)C1Nc2ccc(C(F)(F)F)cc2C2c3ccccc3CC12 (stereo not given)	18µM	/	.	16µM	/	?
COc1ccc(-c2nc3cnc(Oc4cccc(Cl)c4)nc3n(C[C@H]3CCCO3)c2=O)cc1	/	.	/	/	.	/
Cc1ccc(CNCC(O)(c2ccccc2)c2ccc(F)cc2)cc1 (stereo not given)	18.4µM	?	.	.	.	.
COc1cccc(NC(=O)NCCCSC2CCCCC2)c1	.	.	.	.	.	.
O=C(CN1CCOCC1)Nc1c2c(nc3ccccc13)N(Cc1ccccc1)CC2	.	.[0.365 µM]	.	.	.	.
O=C(NCc1ccco1)/C(=C/C=C\c1ccccc1)NC(=O)c1ccc(Br)o1	4.11µM	.	?	?	?	?
COc1ccc(-n2nc(C(=O)Nc3ccc(Cl)cn3)c3c4ccccc4n(C)c3c2=O)cc1Cl	?	/	/	.	/	/
O=[N+]([O-])c1cc(Cl)cc(/C=N/Nc2nc3ccccc3s2)c1O	?	2.24µM	?	?	0.891µM	?
Cc1cc(C(=O)N/N=C/c2ccc3c(c2)OCO3)c2ccccc2n1	?	.	10µM	2.6µM	.	?
CCCc1c(C(=O)N/N=C/c2ccncc2)nnn1-c1nonc1N	.	.	.	.	.	.

Source: PubChem BioAssay
